Screening results deposited in PubChem by National Center for Advancing Translational Sciences (NCATS).
The sample as a whole holds a higher share of hits than the screen did.
Giardia FBPA inh-1: blocks Giardia fructose-bisphosphate aldolase activity. A8B2U2. purified Giardia FBPA. Potency, µM (highest dose often 59.6 µM), inactives show top-dose activity, negative = inhibition, hits mostly inhibitors. 0.71% of 290,000 active; further: nearly all actives have a fitted effect of over 55% in size
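40 nM FBPA preincubated 10 min at RT with compound (up to 57.5 uM final), then substrate plus GAPDH/TPI/NAD/arsenate coupling and diaphorase/resazurin added. Fluorescence read after 20 min at RT, 525/598 nm.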
Cruzain noTriton: blocks cruzain activity in detergent-free assay; P25779; purified cruzain, Z-FR-AMC fluorescence, no detergent; Potency, µM, for inactives: max response, negative = inhibition, most hits filed as inhibitors; 2.3% of 200,000 active; AID 1476;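 further: plate controls were enzyme without inhibitor for no effect and buffer without enzyme for full effect; nearly all actives have a fitted effect of over 40% in size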
Target sequence (P25779 123-467 limits assumed): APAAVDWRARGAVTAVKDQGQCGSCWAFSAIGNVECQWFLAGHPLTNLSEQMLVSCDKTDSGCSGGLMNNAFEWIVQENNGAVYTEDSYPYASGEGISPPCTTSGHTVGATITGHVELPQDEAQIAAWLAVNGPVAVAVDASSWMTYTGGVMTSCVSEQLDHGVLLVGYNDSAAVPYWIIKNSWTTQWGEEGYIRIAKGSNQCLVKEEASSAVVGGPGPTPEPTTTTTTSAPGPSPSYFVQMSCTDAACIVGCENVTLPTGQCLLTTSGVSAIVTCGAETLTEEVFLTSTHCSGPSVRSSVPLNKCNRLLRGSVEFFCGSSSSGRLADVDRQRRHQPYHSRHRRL
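Detergent-free condition (0.00005% Triton X-100) in acetate buffer pH 5.5 with DTT. 1.5 nM enzyme and compound were pre-mixed 15 min, then 2 uM Z-FR-AMC substrate added; reaction progress from fluorescence change between first and third reads (60 s).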
Cruzain Triton: blocks cruzain activity in presence of Triton detergent; purified cruzain, Z-FR-AMC fluorescence, 0.01% Triton; Potency, µM, inactives show max response, negative = inhibition, usual class: inhibitors; 0.43% of 200,000 active; AID 1478;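 further: plate controls were neutral wells for no effect and buffer without enzyme for full effect; nearly all actives have a fitted effect of over 40% in size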
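Detergent-containing arm of a paired screen for aggregation-based inhibition: 0.01% Triton X-100 present. Cruzain at 1.5 nM cleaved 2 uM Z-FR-AMC at pH 5.5 with 5 mM DTT; AMC fluorescence gain over 60 s measured activity.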
Giardia growth: blocks growth of Giardia lamblia trophozoites; shares compounds with Giardia FBPA inh-1; Giardia lamblia trophozoite growth inhibition; Potency, µM (titrated, usually from 57.5 µM), for the others: at the highest dose activity change, negative = inhibition, actives largely listed as inhibitors; 5% of 1,500 active; AID 2785;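 further: trophozoites exposed to compound for 48 h at 37 °C; nearly all actives have a fitted effect of over 70% in size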
Mammalian tox: mammalian cytotoxicity of Giardia aldolase inhibitor hits. shares compounds with Giardia FBPA inh-1. mammalian cell viability counter-screen, qHTS. 4% of 1,500 active. Potency, µM (titrated, usually from 57.5 µM), without a hit: at the highest dose viability change, negative = toxicity, most hits filed as inhibitors;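 further: Chinese hamster ovary cells used as mammalian cytotoxicity surrogate; viability measured as cellular ATP by luminescence; compound exposure lasted 48 h before reading; nearly all actives have a fitted effect of over 60% in size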
Giardia FBPA inh-2: confirmation of Giardia fructose-bisphosphate aldolase inhibitors. purified Giardia aldolase enzyme activity, qHTS. 5% of 1,500 active. shares compounds with Giardia FBPA inh-1. Potency, µM (titrated, usually from 57.5 µM), for the others: top-dose activity change, negative = inhibition, most hits filed as inhibitors; further: nearly all actives have a fitted effect of over 45% in size
Rabbit aldolase: rabbit FBP aldolase inhibition by Giardia aldolase hits. 4% of 1,500 active. Rabbit muscle FBPA enzyme inhibition, selectivity counter-screen. shares compounds with Giardia FBPA inh-1. AID 2794. Potency, µM (doses to about 57.5 µM), without a hit: at the highest dose activity, negative = inhibition, most hits filed as inhibitors; further: nearly all actives have a fitted effect of over 60% in size
Target sequence (P00883 whole entry, looked up): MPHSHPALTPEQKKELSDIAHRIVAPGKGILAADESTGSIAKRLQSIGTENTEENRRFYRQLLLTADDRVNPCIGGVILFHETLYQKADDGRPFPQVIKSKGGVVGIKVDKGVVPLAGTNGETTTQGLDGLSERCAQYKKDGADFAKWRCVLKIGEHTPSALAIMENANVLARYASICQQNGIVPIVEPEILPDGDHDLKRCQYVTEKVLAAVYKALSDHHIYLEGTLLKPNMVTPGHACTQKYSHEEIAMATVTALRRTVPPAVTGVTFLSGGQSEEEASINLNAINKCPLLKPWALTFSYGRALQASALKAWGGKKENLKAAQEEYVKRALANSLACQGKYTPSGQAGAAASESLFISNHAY
GAPDH coupling: counter-screen for Giardia aldolase inhibitors: GAPDH coupling enzyme | shares compounds with Giardia FBPA inh-1 | GAPDH coupling enzyme counterscreen, biochemical, qHTS | Potency, µM (doses to about 57.5 µM), without a hit: at the top dose activity change, negative = inhibition, actives largely listed as inhibitors | 6% of 1,500 active | AID 2795; further: nearly all actives have a fitted effect of over 55% in size
* marks the source's active call; other numbers are inactive results; ? = inconclusive; nt = no result given; [ ] = another dose, or the depositor's remark. The call rests on the fitted dose curve; in most records, active means well fitted curve in the direction sought with a large enough effect; inconclusive means small, poorly fitted or top-dose-only effect, or another doubt; inactive means no such curve, though single readings can be large; an effect the other way counts as inactive or inconclusive. Unless noted, on the % scale 0 is the no-effect control and ±100 the full control effect; potency means the concentration at half of the fitted maximal effect.

SMILES	Giardia FBPA inh-1	Cruzain noTriton	Cruzain Triton	Giardia growth	Mammalian tox	Giardia FBPA inh-2	Rabbit aldolase	GAPDH coupling
CCc1c2c(nc3ccc(OC)cc13)-c1nc3ccccc3c(=O)n1C2	-15.5%	nt	nt	nt	nt	nt	nt	nt
CCN1CCc2c(sc(NC(=O)C3CCCCC3)c2C(=O)OC)C1	17.8µM*	nt	nt	-15.6%	-10.8%	4.6%	13.2%	5.7%
C[C@@H]1CCCN(CP(=O)(c2ccccc2)c2ccccc2)C1	nt	2.4%	3.3%	nt	nt	nt	nt	nt
CCc1cccc(NC(=O)C2CCN(C(=O)c3cnn(-c4ccccc4)c3-n3cccc3)CC2)c1	nt	?	-8.8%	nt	nt	nt	nt	nt
COc1ccc(NC(=O)CSc2c(C(C)C)cnc3c2c(=O)n(C)c(=O)n3C)c(OC)c1	nt	-5.1%	-0.2%	nt	nt	nt	nt	nt
Cc1ccc(N=c2c([N+](=O)[O-])nn(-c3ccccc3)n2O)c(C)c1	-26.8%	?	-6.6%	nt	nt	nt	nt	nt
COc1cccc(/C=C/C(=O)Nc2ccc(OC)nc2)c1	22.3µM*	-8.1%	-5.1%	?	-8.1%	-18.7%	-1.0%	-8.8%
CCOc1ccc(NC(=O)CN2CCSc3ccc(S(=O)(=O)N4CCCC4)cc32)cc1	nt	-1.6%	-11.4%	nt	nt	nt	nt	nt
Cc1ccc(NC(=O)N(Cc2cccs2)Cc2cc3cc4c(cc3[nH]c2=O)OCO4)cc1	-1.6%	?	0.0%	nt	nt	nt	nt	nt
CNC(=O)COC(=O)CNC(=O)c1cc(Cl)cc([N+](=O)[O-])c1	5.2%	nt	nt	nt	nt	nt	nt	nt
CCNC(=S)NNc1ccccc1	11.2µM*	nt	nt	-12.7%[10.4 µM]	10.8%	3.0%	11.2%	1.6%
O=C(N/N=C/c1ccc2ncccc2c1)c1cccc([N+](=O)[O-])c1	14.3%	nt	nt	nt	nt	nt	nt	nt
CN(C)CCCNS(=O)(=O)c1ccc(N2CCN(Cc3ccc4c(c3)OCO4)CC2)c([N+](=O)[O-])c1	14.1µM*	nt	nt	-16.8%	-0.3%	-7.5%	-1.0%	14.2%
O=C(N/N=C/c1ccccn1)c1ccc(NC(=O)c2cccc([N+](=O)[O-])c2)cc1	14.1µM*	nt	nt	?	-9.9%	4.5%	-1.3%	-4.5%
CC(=O)c1cccc(NC(=S)NC(=O)c2ccccc2)c1	?	1.6%	-7.4%	nt	nt	nt	nt	nt
Cc1ccc(C(=O)N/N=C\c2ccc(-c3ccc([N+](=O)[O-])cc3)o2)cn1	3.0%	nt	nt	nt	nt	nt	nt	nt
CCOc1ccccc1CNC(=O)CCn1cccn1	nt	-3.4%	1.1%	nt	nt	nt	nt	nt
CCn1c(C)c(C2=CCN(S(=O)(=O)c3ccc(C)cc3)CC2)c2ccccc21	-20.4%	?	-4.3%	nt	nt	nt	nt	nt
CC1=NN(c2ccccc2)C(=O)C1N=Nc1ccccc1 (stereo not drawn)	?	-7.0%	-6.3%	nt	nt	nt	nt	nt
O=C(N/N=C/c1ccccn1)c1cc([N+](=O)[O-])cc([N+](=O)[O-])c1	9.98µM*	nt	nt	25.1µM*	?	0.8%	-7.6%	-6.0%
CC(C)C(O)(C(C)C)C(C)C	nt	3.8%	4.4%	nt	nt	nt	nt	nt
COc1cccc(OC)c1C(=O)Nc1sc2c(c1C(N)=O)CCN(Cc1ccccc1)C2	12.6µM*	nt	nt	-54.2%	-5.9%	-1.7%	14.7%	-10.1%
COc1ccc(NC(=O)NNS(=O)(=O)c2ccc(Br)cc2)cc1	7.3%	nt	nt	nt	nt	nt	nt	nt
Cc1ccc(S(=O)(=O)Nc2cccc3ccc[n+](C)c23)cc1	-26.9%	nt	nt	nt	nt	nt	nt	nt
COc1ccccc1/C=C\C=N\n1c(-c2ccc(Cl)cc2)n[nH]c1=S	14.3%	?	0.7%	nt	nt	nt	nt	nt
SMILES	Giardia FBPA inh-1	Cruzain noTriton	Cruzain Triton	Giardia growth	Mammalian tox	Giardia FBPA inh-2	Rabbit aldolase	GAPDH coupling
COC(=O)[C@@H](NC(=O)N1CCc2nc(-c3ccc(OC)cc3C)c3c(c2C1)CO[C@@H](c1ccccc1)C3)C(C)C	0.2%[12.9 µM]	nt	nt	nt	nt	nt	nt	nt
COc1ccccc1CNc1ncccn1	17.8µM*	nt	nt	-1.6%[10.4 µM]	17.5%	-3.0%	2.4%	5.7%
Cc1[nH]n(-c2ccccc2)c(=O)c1/C=N/Nc1nncc(-c2ccccc2)n1	7.92µM*	?	-15.5%	?	20µM*	-16.5%	-3.2%	-7.8%
C#CCn1c(=O)c2c(nc(/C=C/c3cccc(OC)c3)n2C)n(CCCOP(=O)(O)O)c1=O	-8.1%	nt	nt	nt	nt	nt	nt	nt
CCCN1CCN(c2ncc3c(n2)CCN(Cc2ccc(OC)c(OC)c2OC)C3)CC1	nt	5.1%	1.4%	nt	nt	nt	nt	nt
Cc1cccc(NC(=O)CSc2n[nH]c(-c3ccncc3)n2)c1C	22.4µM*	nt	nt	14.4%	-2.0%	5.9%	15.2%	16.6%
CCC(C)[C@H](NC(=O)[C@@H]1Cc2ccccc2CN1)C(=O)NCc1ccc(OC)cc1 (stereo partly drawn)	14.1µM*	nt	nt	-29.8%	14.2%	8.1%	2.2%	10.7%
CC(C)NCC(O)c1ccc(C2CCCC2)cc1 (stereo not drawn)	4.0%	-0.5%	0.4%	nt	nt	nt	nt	nt
CO[C@H]1COC(=O)CCC[C@@H](C)[C@H](OC)COC(=O)[C@H]2CCCN2C(=O)C/C=C\[C@@H]1C	1.1%[12.9 µM]	nt	nt	nt	nt	nt	nt	nt
CC(C)c1ccc(/C=N/N2CCCCC2)cc1	14.1µM*	nt	nt	-15.1%[10.4 µM]	-1.0%	-7.6%	-5.5%	-6.0%
COc1ccc(N2CC(NC(=O)c3ccc(S(=O)(=O)N4CCCCC4)cc3)CC2=O)cc1 (stereo not drawn)	nt	7.6%	-1.1%	nt	nt	nt	nt	nt
CC(C)c1ccc(/C=N/N2CCN(c3ccccn3)CC2)cc1	0.3%	nt	nt	nt	nt	nt	nt	nt
O=S1(=O)CCN(Cc2cccc(Cl)c2)CC1	-2.9%	-5.7%	0.4%	nt	nt	nt	nt	nt
COc1ccc(C2(C(=O)Nc3nncs3)CCCC2)cc1	1.4%	-2.5%	2.1%	nt	nt	nt	nt	nt
Cc1cccnc1NC(=S)NC(=O)c1cccs1	19.9µM*	2.1%	-0.3%	0.3%[10.4 µM]	31.6µM*	-1.2%	5.8%	14.7%
